Compound activity deposited in PubChem by several laboratories.
This is a sample that favours compounds with a hit; in the whole collection about 4.5% have one here.
EBNA-1 inh = EBNA-1 DNA-binding inhibitors, primary screen, biochemical, fluorescence polarization. inhibition, % at 14.8 µM. 300,000 tested, 0.34% active; in the data active means inhibition above about 28%
ZTA counter = ZTA (EBV) inhibition in EBNA-1 counter-screen; P03206; inhibition, % at 11 µM; ZTA-DNA binding, fluorescence polarization; 320,000 tested, 0.15% active; in the data active means inhibition above about 33%
NR3A LBD binder = binders of NR3A ligand-binding domain, primary screen, biophysical, differential scanning fluorimetry, uHTS; 340,000 tested, 2.5% active; Tm shift relative to glycine control, % at 25 µM; NR3A LBD differential scanning fluorimetry, Tm shift; 0% = protein alone, 100% = glycine-bound protein;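 active means melting temperature shift of at least 10% of the positive control shift, at one fixed dose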
Rpn11 block = Rpn11 (PSMD14) deubiquitinase inhibitors, primary screen, biochemical, fluorescence polarization, uHTS; inhibition, % at 20 µM; 360,000 tested, 0.59% active; 26S proteasome non-ATPase regulatory subunit 14 (Homo sapiens), O00487; human 26S proteasome, Ub4-pepOG fluorescence polarization; 20S core pre-blocked with epoxomicin;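 active means inhibition at 20 µM, scaled to each plate's controls, above about 33%, limit read from the data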
dFosB act = activators of delta FosB homodimer, primary screen, biochemical, fluorescence polarization, TAMRA-CDK5 oligo, single point | 340,000 tested, 0.99% active | purified delta FosB; percent of positive-control signal above neutral wells | Protein FosB (Mus musculus), P13346 | activation, % at 25 µM;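 active means mean activation above about 17%, with every replicate also reaching it, limit read from the data, passing the limit was not always enough; inconclusive means only one of the two conditions met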
Target sequence (P13346 whole entry, looked up): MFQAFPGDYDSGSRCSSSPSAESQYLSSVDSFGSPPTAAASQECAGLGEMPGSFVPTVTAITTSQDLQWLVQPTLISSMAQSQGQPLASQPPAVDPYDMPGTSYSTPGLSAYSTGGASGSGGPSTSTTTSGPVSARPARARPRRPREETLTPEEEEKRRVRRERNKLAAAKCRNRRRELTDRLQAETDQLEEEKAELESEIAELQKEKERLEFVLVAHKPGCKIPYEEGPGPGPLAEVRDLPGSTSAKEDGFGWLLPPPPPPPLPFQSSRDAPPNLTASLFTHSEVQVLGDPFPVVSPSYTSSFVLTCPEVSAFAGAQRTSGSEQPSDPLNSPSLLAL
TPT1 inh = Candida albicans TPT1 enzyme inhibitors, primary screen, biochemical, fluorescence polarization. tRNA 2'-phosphotransferase TPT1 (Candida albicans SC5314). recombinant caTPT1, FP RNA substrate dephosphorylation. inhibition, % at 5 µM. 300,000 tested, 0.81% active. AID 1962, 2009;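 active means inhibition above the mean of all tested compounds plus 3 SD, set per screening campaign, cut at about 24% in these data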;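 further: plate controls were DMSO alone for no effect and ferristatin control at 100 nM for full effect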
The depositor's hits bear a star; ? = inconclusive; . = no result given.

SMILES	EBNA-1 inh	ZTA counter	NR3A LBD binder	Rpn11 block	dFosB act	TPT1 inh
Cc1ccc(Cn2nc3c4cc(F)ccc4n(Cc4ccc(F)cc4)cc-3c2=O)cc1	.	.	-2	6	3	.
Cc1c(CCO)c(=O)[nH]n1S(=O)(=O)c1ccc(Cl)cc1Cl	4	-10	1	1	-4	-1
Cc1ccc(C(=O)Nc2cccc(C(=O)N/N=C/c3ccc(O)cc3)c2)cc1	-19	11	11*	1	-1	4
CN(CC(=O)NC1CC(C)(C)NC(C)(C)C1)S(=O)(=O)c1ccc(Br)cc1	9	19	13*	0	-6	0
O=C(CNC(=O)c1ccccc1)N=Nc1c(O)[nH]c2ccc(Br)cc12	-7	-8	-12	4	46*	1
O=C1N=C(N2CCOCC2)S/C1=C/c1ccc(-c2ccccc2Cl)o1	12	-11	-3	1	-10	2
O=[N+]([O-])c1ccc(/C=N/Nc2cc(Cl)nc(-c3ccccc3)n2)cc1	2	-13	-1	-5	6	-5
C=CCCC1CN(CCCC)S(=O)(=O)c2c(F)cccc2O1 (stereo not given)	.	.	18*	1	-8	.
COc1ccc(Cn2c(=O)[nH]c3cc(C(=O)N4CCN(c5ccc(C(C)=O)cc5)CC4)ccc3c2=O)cc1	10	4	-6	9	14	2
Cc1ccc(N2C(=O)C(NC(=O)c3ccccc3)(C(F)(F)F)C3=C2CC(C)(C)CC3=O)cc1 (stereo not given)	10	-6	-1	0	-6	2
Cn1ncc(Br)c1C(=O)Nc1ccc(Br)cn1	-2	16	-3	-4	-1	0
O=C(CNc1cccc(F)c1)Nc1cccc(S(=O)(=O)N2CCCCC2)c1	.	.	14*	0	-11	.
O=C(CSc1nc2ccc(NC(=O)c3ccccc3C(=O)O)cc2s1)Nc1ccc(F)c([N+](=O)[O-])c1	-10	5	18*	-3	-18	3
O=C(Nc1ccc(C(F)(F)F)cc1)c1cc(-c2cccnc2)nc2ccc(Br)cc12	-6	-3	34*	4	-7	-2
COc1cccc(/C=C/C(=O)OCC(=O)Nc2cccc(S(=O)(=O)N(C)C)c2)c1	4	-10	-6	0	-9	1
Cc1cccc(NC2=C(NC(=O)c3ccccc3)C(=O)c3ccccc3C2=O)c1	-1	3	19*	1	-1	-1
Nc1cc2ccncc2c2ccccc12	-2	5	9	-4	23*	-5
CCN(CC)CCN(CC(=O)Nc1c(C)cc(C)cc1C)C(=O)c1ccccc1	7	17	0	-6	4	2
O=C(OCC(=O)c1c[nH]c2ccccc12)c1ccc([N+](=O)[O-])s1	-12	-12	10	7	0	-2
O=C(O)c1ccc(-c2nc(-c3ccccc3)cs2)cc1	7	-18	3	-5	-3	-4
CC(=O)NC(NC(=S)Nc1ccc(N=Nc2ccccc2)cc1)C(Cl)(Cl)Cl (stereo not given)	-2	4	13*	-2	5	-1
O=[N+]([O-])c1ccc2[nH]c(O)c(N=NC(=S)NCC3CCCO3)c2c1 (stereo not given)	2	-10	27*	8	4	-2
C#CCOCCOCCOCCNc1nc(N2CCN(C(=O)CCCCCCCCCCNC(=O)[C@@H](CCC(=O)O)n3cc(CCCCCN)nn3)CC2)nc(N2CCN(C(=O)CCCCCCCCCCNC(=O)[C@H]([C@@H](C)CC)n3cc(CCCCCN)nn3)CC2)n1	8	30	26*	-2	-33	-4
COc1ccc2[nH]c(C)c(CCNC(=S)Nc3ccc(F)cc3)c2c1	2	8	12*	2	-11	0
Oc1ccc(Br)cc1-c1cc(-c2ccccc2Cl)[nH]n1	-2	23	23*	-5	-4	1
SMILES	EBNA-1 inh	ZTA counter	NR3A LBD binder	Rpn11 block	dFosB act	TPT1 inh
CN(C)CCSc1nc2cc(S(=O)(=O)N3CCCCC3)ccc2o1	.	.	-1	3	-2	.
CN(/N=C\c1ccc(O)c(O)c1)c1nc(-c2ccccc2)cc(-c2ccccc2)n1	8	-2	21*	-1	-25	0
Oc1ccc(C[C@H]2CNCCN2CC2(c3ccccc3)CC2)cc1	7	9	0	-6	2	-3
Cc1ccc(Cl)c2c1NC(=O)C2=O	.	.	-1	8	0	.
COc1ccc(-c2nc(SCC(=O)Nc3cccc(S(N)(=O)=O)c3)n[nH]2)cc1	.	.	11*	4	-11	.
Cc1nc(N)sc1C(=O)N/N=C/c1c[nH]c2ccccc12	-5	-2	24*	-8	-7	-3
Cc1ccc(N(CC(=O)N/N=C/c2ccc(OC3CSC3)cc2)S(=O)(=O)c2ccccc2)cc1	5	-2	0	5	-6	3
Cc1ccc(S(=O)(=O)N(C)C)cc1NC(=O)COC(=O)C1CCCC1	0	-4	21*	-2	-4	-3
O=C(N/N=C/c1c[nH]c2ccccc12)c1sc2ccccc2c1Cl	6	-11	35*	8	-5	0
COc1cc([C@@H]2c3cc4c(cc3[C@@H](O)[C@H]3COC(=O)[C@H]23)OCO4)cc(OC)c1O[Si](C)(C)C(C)(C)C	-15	2	11*	3	-17	1
COc1cc(C(=O)NC(=S)Nc2ccc(NC(=O)c3ccco3)cc2)cc(OC)c1OC	5	-4	22*	1	-3	-4
Cc1cc(NC(=S)N(CCN2CCCCC2)Cc2ccco2)ccc1Cl	0	-12	-1	-5	-9	0
Cc1ccc(NC(=O)COC(=O)CCC(=O)c2cccs2)c(C)c1	0	4	-1	-2	-9	2
Cc1nc([N+](=O)[O-])c(SCC(O)CCl)n1Cc1ccc(Cl)cc1 (stereo not given)	2	-4	7	0	-9	0
Cc1ccc2c(Cl)cc(Cl)c(OCC(=O)Nc3cccc(S(N)(=O)=O)c3)c2n1	3	4	11*	-2	-4	0
CCOc1ccc(S(=O)(=O)NC(Cc2c[nH]c3ccccc23)C(=O)O)cc1 (stereo not given)	8	7	0	-2	6	-2
CC(C)(C)c1ccc(C(CC(=O)O)NC(=O)Cc2ccc(Cl)cc2)cc1 (stereo not given)	1	-2	1	8	-2	-1
O=C(NC(Cc1c[nH]c2ccccc12)C(=O)O)c1cccs1 (stereo not given)	-10	-5	-6	2	1	0
